A selection: hits, their analogues and other compounds. The true share with any hit is near 21%.
Pf growth 48h = P. falciparum growth inhibition at 48 hours (one generation); Potency, µM (doses to about 28.7 µM), for inactives: at the highest dose activity change, negative = inhibition, hits mostly inhibitors; 310,000 compounds, 5.9% hits; P. falciparum luciferase growth in erythrocytes, 48 h; note: potency is the fitted concentration of half-maximal effect; % is set by controls: 0 for no effect and ±100 for the full control effect
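Read-out is firefly luciferase luminescence from an integrated reporter in P. falciparum, so falling signal marks reduced parasite growth. Infected erythrocytes were at 2% hematocrit and 0.1% parasitemia (final) in Albumax-supplemented RPMI 1640.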
Sm TGR block = S. mansoni TGR enzyme inhibition. Q962Y6. purified TGR, DTNB reduction, TNB absorbance 405 nm. Potency, µM (top dose mostly 114 µM), without a hit: at the highest dose activity change, negative = inhibition, usual class: inhibitors. 360,000 compounds, 3% hits; note: potency is the fitted concentration of half-maximal effect; % is set by controls: 0 for no effect and ±100 for the full control effect; nearly all actives have a fitted effect of over 60% in size
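Kinetic colorimetric format: TGR-catalysed, NADPH-driven DTNB reduction monitored via TNB absorbance. Enzyme dispensed at 20 nM; compound exposure 15 min at room temperature before reaction start.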
NS1 inh = inhibitors of influenza NS1 protein function | Potency, µM (titrated, usually from 46.1 µM), for the others: at the highest dose activity, positive = more growth | AID 2326 | 270,000 compounds, 0.4% hits; calls by dose curve; note: potency is the fitted concentration of half-maximal effect; actives are rising curves; nearly all actives have a fitted effect of over 50% in size
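S. cerevisiae expressing influenza A NS1, grown in glucose, washed, then diluted 1:100 into pH 6.0 -URA galactose medium with 23 nl compound. Growth recovery read as OD600; NS1-free strain serves as control.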
Pf growth 96h = P. falciparum growth inhibition at 96 hour, primary screen for plastid delayed-death inhibitors | P. falciparum luciferase reporter growth, 96 h | Potency, µM (doses to about 28.7 µM), inactives show at the top dose activity change, negative = inhibition, usual class: inhibitors | 320,000 compounds, 6.9% hits | AID 504834; note: potency is the fitted concentration of half-maximal effect; % is set by controls: 0 for no effect and ±100 for the full control effect
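96 h incubation, 37 C, 5% CO2, of luciferase-reporter P. falciparum-infected RBCs (2% hematocrit, 0.05% parasitemia final) with test compounds; endpoint luminescence.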
Shiga inhibitor = blocks Shiga toxin action in Vero cells; inhibition, % at 38.7 µM; 290,000 compounds, 9.2% hits; Vero cells, Shiga toxin protein synthesis inhibition reporter; in the data active = inhibition mostly above about 28%, no sharp cut-off; inactive = mostly below about 43%; note: 0% is about no effect
Cycloheximide cs = affects cycloheximide protein synthesis inhibition readout, counter-screen | cell reporter, cycloheximide protein synthesis inhibition counterscreen | max response, % | 300,000 compounds, 12% hits; in the data active = max response mostly above about 13%, no sharp cut-off; inactive = mostly below about 14%; note: read at 38.3 µM for the half of the compounds with a filed dose; 0% is about no effect
Starred values were filed as active, the others as inactive; [ ] = remark or other dose. Unless noted, calls come from the whole dose curve; as a rule, active = well fitted curve in the direction sought with a large enough effect; inconclusive = small, poorly fitted or top-dose-only effect, or another doubt; inactive = no such curve, though single readings can be large; an effect the other way counts as inactive or inconclusive.

For COc1ccc(CC(=O)Nc2ccc3nc(N4CCCCC4)cc(C)c3c2)cc1 the results were Sm TGR block -6%.
Screening Cc1ccc(-c2nc3ncccc3o2)cc1NC(=O)c1ccc([N+](=O)[O-])o1 returned Pf growth 48h 0%, Sm TGR block -2%, NS1 inh -42%, Pf growth 96h 84%, Shiga inhibitor 25 and Cycloheximide cs 1.
`Cc1cc(C)c(Cn2c(C)c(CNCc3ccccc3C)c(C(=O)O)c2C)c(C)c1` gave Sm TGR block -22%.
For O=[N+]([O-])c1ccc(N2CCN(S(=O)(=O)c3ccccc3)CC2)cc1NCCN1CCOCC1 the results were Pf growth 48h 13µM*, Sm TGR block 4%, NS1 inh 6%, Pf growth 96h 9.3µM*, Shiga inhibitor -5 and Cycloheximide cs -3.
For Cc1c(C(=O)N(C)C)sc2c1c(=O)n(-c1ccc(Cl)cc1)c(=O)n2CC(=O)C(C)(C)C the results were Sm TGR block -9%.
For CCn1c2ccccc2c2nnc(SCCCn3c(=O)[nH]c4ccccc43)nc21 the results were Pf growth 48h 7.4µM*, Sm TGR block -15%, NS1 inh 4%, Pf growth 96h 2.3µM*, Shiga inhibitor 15 and Cycloheximide cs -5.
For CC(C(=O)Nc1ccccc1Br)N1c2cccc3cccc(c23)S1(=O)=O (stereo not drawn) the results were Pf growth 48h inconclusive, Sm TGR block 2%, NS1 inh 0%, Pf growth 96h -18%, Shiga inhibitor -3 and Cycloheximide cs -2.
O=C(CCCn1c(=O)c2ccccc2n(Cc2cccc(F)c2)c1=O)NC1CCN(Cc2ccccc2)CC1 was read as Pf growth 48h 6.6µM*, Sm TGR block 2%, Pf growth 96h inconclusive, Shiga inhibitor 12 and Cycloheximide cs 3.
O=C(Nc1ccc2c3c(cccc13)CC2)c1ccc(Br)o1 was read as Sm TGR block -23%, NS1 inh 5%, Pf growth 96h -6%, Shiga inhibitor 7 and Cycloheximide cs 23.
For O=C(NC1CC2CCCC(C1)N2Cc1ccccc1)c1ccc([N+](=O)[O-])cc1 (stereo not drawn) the results were Pf growth 48h 0%, Sm TGR block 1%, NS1 inh 12%, Pf growth 96h 0.37µM*, Shiga inhibitor -23 and Cycloheximide cs -2.
`CCCN1CNC(=S)N(CC2CCCO2)C1` (stereo not drawn) gave Pf growth 48h 14%, Sm TGR block -6%, NS1 inh 21%, Pf growth 96h -25%, Shiga inhibitor -2 and Cycloheximide cs -2.
C=CCNC(=O)C1CC(=O)N(c2ccc(OCC(=O)Nc3ccccc3)cc2)C1 (stereo not drawn) was read as Pf growth 48h 144%, Sm TGR block -11%, NS1 inh 1%, Shiga inhibitor 48* and Cycloheximide cs 30*.
`COc1cccc(C(=O)Nc2cccc(NC(=O)c3ccccc3Cl)c2)c1` gave Pf growth 48h 0%, Sm TGR block 5%, NS1 inh -13%, Pf growth 96h inactive, Shiga inhibitor 23 and Cycloheximide cs 13.
Screening O=C(Nc1ccc(F)cc1)c1sc2cc(C(F)(F)F)cnc2c1-c1cccs1 returned Sm TGR block -27%, NS1 inh 10%, Pf growth 96h inconclusive, Shiga inhibitor -11 and Cycloheximide cs -4.
CCOC(=O)C1=C(Nc2ccccc2)CC(C)(O)C(C(=O)OCC)C1c1ccc(Cl)cc1 (stereo not drawn) was read as Pf growth 48h inconclusive, Sm TGR block 2%, NS1 inh -7%, Pf growth 96h 12µM*, Shiga inhibitor -6 and Cycloheximide cs -1.
`O=C(Nc1ccc2ccccc2c1)c1cc(F)c(F)cc1Cl` gave Pf growth 48h 203%, Sm TGR block 8%, NS1 inh 14%, Pf growth 96h 0%, Shiga inhibitor 110* and Cycloheximide cs 47*.
`CC(C)(C)c1ccc(OCc2ccc(C(=O)NCc3cccnc3)o2)cc1` gave Pf growth 48h 18%, Sm TGR block 3%, NS1 inh -12%, Pf growth 96h 4%, Shiga inhibitor 176* and Cycloheximide cs 45*.
CCOc1ccc(-c2nc(Cn3c(=O)cc(C)c4c(C)nn(-c5ccc(C)cc5)c43)c(C)o2)cc1 was read as Sm TGR block 4%.
`C=CCn1c(CCNC(=O)c2cccs2)nnc1SCC(=O)Nc1cccc(C(C)=O)c1` gave Pf growth 48h 0%, Sm TGR block -3%, NS1 inh -11%, Pf growth 96h 9.3µM*, Shiga inhibitor 13 and Cycloheximide cs 0.
For NC(N)=Nc1ccc2[nH]c3c(c2c1)C[C@@]1(O)[C@H]2Cc4ccc(O)c5c4[C@@]1(CCN2CC1CC1)[C@H]3O5 the results were Pf growth 48h inconclusive, Sm TGR block 0.79µM*, NS1 inh -11%, Pf growth 96h -4%, Shiga inhibitor -7 and Cycloheximide cs -7.
Screening O=C1[C@@H]2C[C@@H]3C[C@H]1C[C@@](O)(C3)C2 returned Pf growth 48h -3% and Pf growth 96h -2%.
For C=CCn1cccc(C(=O)Nc2ccc(OCC)cc2)c1=O the results were Pf growth 48h inactive, Sm TGR block 4%, Pf growth 96h 125%, Shiga inhibitor 95* and Cycloheximide cs 35*.
O=S(=O)(c1ccc2[nH]c3c(c2c1)CCCC3)N1CCN(c2cccc(C(F)(F)F)c2)CC1 was read as Sm TGR block 3%.
C=CCn1cccc(C(=O)Nc2ccc(OC)c(OC)c2)c1=O was read as Pf growth 48h 34%, Sm TGR block 0%, Pf growth 96h 41%, Shiga inhibitor 28 and Cycloheximide cs 36.
`CC1CCN(CC(=O)c2ccccc2Cl)CC1` gave Pf growth 48h inconclusive, Sm TGR block -1%, NS1 inh 8%, Pf growth 96h inconclusive, Shiga inhibitor 31* and Cycloheximide cs 14.
For CCOc1nc(NCCO)nc(NCCC2=CCCCC2)n1 the results were Pf growth 48h inconclusive, Sm TGR block -1%, NS1 inh 0%, Pf growth 96h 8.3µM*, Shiga inhibitor -25 and Cycloheximide cs 2.

Screens: PubChem, National Center for Advancing Translational Sciences (NCATS)
